Compound activity (PubChem BioAssay)
TDP1 cell noCPT: qHTS for Inhibitors of human tyrosyl-DNA phosphodiesterase 1 (TDP1): qHTS in cells in absence of CPT | DT40 Tdp1-/- hTDP1 cells, no CPT, ATP luminescence, 48 h | Potency, µM (doses to about 46.2 µM), actives largely listed as inhibitors | actives 15% (n = 420,000); note: nearly all actives have a fitted effect of over 55% in size
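Camptothecin absent (DMSO only). Human TDP1-complemented DT40 knockout cells, 400 cells/well, 37 °C for minimum 48 hr; ATP measured via CellTiter-Glo, 30 min dark incubation, luminescence.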
TDP1 block: blocks human tyrosyl-DNA phosphodiesterase 1; Q9NUW8; recombinant TDP1, AlphaScreen DNA substrate cleavage; Potency, µM (top dose mostly 130 µM), most hits filed as inhibitors; actives 0.28% (n = 350,000); note: nearly all actives have a fitted effect of over 40% in size
Target sequence (Q9NUW8 whole entry, looked up): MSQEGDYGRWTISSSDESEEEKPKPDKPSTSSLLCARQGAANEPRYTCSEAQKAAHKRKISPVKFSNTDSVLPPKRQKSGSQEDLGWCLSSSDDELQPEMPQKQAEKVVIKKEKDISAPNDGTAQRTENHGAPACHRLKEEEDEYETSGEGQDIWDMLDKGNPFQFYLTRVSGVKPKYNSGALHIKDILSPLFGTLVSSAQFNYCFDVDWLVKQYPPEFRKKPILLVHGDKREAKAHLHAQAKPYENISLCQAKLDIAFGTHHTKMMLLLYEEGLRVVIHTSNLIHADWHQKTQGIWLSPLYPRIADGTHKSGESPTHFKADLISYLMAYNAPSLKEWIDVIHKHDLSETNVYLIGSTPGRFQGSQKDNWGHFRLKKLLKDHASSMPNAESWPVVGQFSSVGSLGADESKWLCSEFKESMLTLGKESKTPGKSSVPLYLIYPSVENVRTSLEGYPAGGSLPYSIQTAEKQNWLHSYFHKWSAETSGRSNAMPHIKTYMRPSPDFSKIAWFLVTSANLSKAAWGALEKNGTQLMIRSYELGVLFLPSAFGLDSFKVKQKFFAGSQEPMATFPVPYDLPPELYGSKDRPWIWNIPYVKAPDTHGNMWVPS
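Steps: enzyme plus compound, 15 min RT; add biotin/phosphotyrosine-FITC oligonucleotide (15 nM final), react 5 min; add donor/acceptor beads (10 ug/ml final), 10 min; read AlphaScreen. Tdp1 at 1 nM final.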
DT40 TDP1 CPT: DT40-hTDP1 cell growth loss with CPT | chicken DT40 Tdp1-/-;hTDP1 cells + 20 nM CPT, ATP luminescence, 48 h | Potency, µM (highest dose often 46.2 µM), hits mostly inhibitors | actives 12% (n = 420,000) | AID 686979; note: nearly all actives have a fitted effect of over 55% in size
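Chicken DT40 Tdp1-/- cells complemented with human TDP1, 400 cells/well, exposed to compounds plus 20 nM camptothecin for at least 48 h at 37 C; viability read as ATP content by CellTiter-Glo luminescence.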
IL1B secr inh: blocks inflammasome-driven IL-1 beta release | THP-1 LPS/ATP IL-1B secretion, AlphaLISA, 16 h; stronger effect = lower value | activity change, % at 57.5 µM | actives 4.7% (n = 360,000); in the data active = activity change below about -50%; inconclusive = mostly about -30% to -49%
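THP-1 cells pretreated 1 hr with compounds (up to 57.5 uM final), then stimulated with LPS (250 ng/mL final) plus ATP (1.25 mM final); secreted IL-1B measured by AlphaLISA after 16 hr, decreased signal indicating inhibition.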
Giardia killer: Giardia lamblia killing. Giardia lamblia trophozoite viability. activity change, % at 7.66 µM, hits read low. actives 0.15% (n = 340,000); in the data active = activity change below about -80%; inconclusive = between about -30% and that limit;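 note: parasites exposed to compound for two days anaerobically before the ATP read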
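Giardia lamblia trophozoites (100 cells/well) were incubated with compounds for 48 h at 37 deg C under anaerobic conditions. Viability was read as ATP content by one-step luminescence after 15-30 min at room temperature.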
ELG1 repair inh: ELG1-dependent DNA repair inhibition; HEK293T ELG1-luciferase reporter, luminescence, 16 h; DNA damage induced by 5-fluorouridine; Potency, µM (titrated, usually from 46.1 µM), actives largely listed as inhibitors; actives 2.3% (n = 330,000); note: nearly all actives have a fitted effect of over 55% in size
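5-Fluorouridine DNA damage + compound/DMSO, 2,000 cells/well, 16 h, 37 °C/5% CO2. ONE-Glo, 30 min RT, luminescence. Readout = decrease in reporter signal.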
Of the large screens only hits and unclear results are named; the others gave an inactive call. Hits are enriched below; roughly 19% of the tested compounds scored in any of these assays. Unless noted, calls come from the whole dose curve; as a rule, active = well fitted curve in the direction sought with a large enough effect; inconclusive = small, poorly fitted or top-dose-only effect, or another doubt; inactive = no such curve, though single readings can be large; an effect the other way counts as inactive or inconclusive.

CCOC(=O)C1(CCc2ccccc2)CCN(Cc2ccc3c(c2)OCCO3)CC1	TDP1 cell noCPT 26µM, DT40 TDP1 CPT inconclusive
O=C(Nc1ccc(Oc2ccccc2)cc1)c1ccc(F)c(S(=O)(=O)N2CCN(c3cccc(Cl)c3)CC2)c1	TDP1 cell noCPT 3.7µM, DT40 TDP1 CPT 1.8µM (no result: IL1B secr inh, Giardia killer, ELG1 repair inh)
CNC(=O)Oc1ccc2c(c1)[C@@]1(C)CCN(C)C1N2C (stereo not given in full)	TDP1 cell noCPT inconclusive, DT40 TDP1 CPT inconclusive (no result: IL1B secr inh, Giardia killer, ELG1 repair inh)
CC1CC2CCC(O2)C(C)C(=O)OC(C)CC2CCC(O2)C(C)C(=O)OC(C)CC2CCC(O2)C(C)C(=O)OC(C)CC2CCC(O2)C(C)C(=O)O1 (stereo not given)	none (no result: TDP1 cell noCPT, DT40 TDP1 CPT, IL1B secr inh, Giardia killer, ELG1 repair inh)
Cc1oc(-c2ccc(Cl)cc2)nc1CS(=O)CC(=O)N1CCC2(CC1)OCCO2 (stereo not given)	none
O=C(NCc1c(-n2cccc2)sc2c1CCCC2)Nc1cccc(C(F)(F)F)c1	TDP1 cell noCPT 4.1µM, DT40 TDP1 CPT 4.1µM (no result: IL1B secr inh, Giardia killer, ELG1 repair inh)
CCOC(=O)C1(CCc2ccccc2)CCN(Cc2ccc(NC(C)=O)cc2)CC1	TDP1 cell noCPT inconclusive, DT40 TDP1 CPT inconclusive (no result: TDP1 block)
CCCCCn1c(=O)c(C(=O)Nc2ccccc2N)c(O)c2ccccc21	TDP1 cell noCPT 21µM, DT40 TDP1 CPT inconclusive, Giardia killer inconclusive (no result: TDP1 block)
Cc1ccc(C(=O)Nc2ccccc2)cc1S(=O)(=O)N1CCCC1	none (no result: TDP1 cell noCPT, DT40 TDP1 CPT, IL1B secr inh, Giardia killer, ELG1 repair inh)
CN(CC(=O)N[C@H](CO)Cc1ccccc1)C(=O)[C@H](CCS(C)=O)NC(=O)[C@@H](N)Cc1ccc(O)cc1 (stereo not given in full)	none (no result: IL1B secr inh, Giardia killer, ELG1 repair inh)
O=C(Cc1ccccc1)N1CCN(C2CCCC2)CC1	none
C[C@@H]1OC(=O)[C@H]2C[C@H]3CCCC[C@@H]3[C@@H](/C=C/[C@H]3CCC[C@H](C)N3C)[C@@H]12	TDP1 cell noCPT inconclusive (no result: IL1B secr inh, Giardia killer, ELG1 repair inh)
CC(C)c1cc2c(c(O)c1O)[C@@]1(C(=O)O)CCCC(C)(C)[C@@H]1CC2	none (no result: TDP1 cell noCPT, DT40 TDP1 CPT, IL1B secr inh, Giardia killer, ELG1 repair inh)
CCc1cccc(NC(=O)C2CCN(S(=O)(=O)c3ccc(Br)s3)CC2)c1	TDP1 cell noCPT inconclusive, DT40 TDP1 CPT inconclusive (no result: IL1B secr inh, Giardia killer, ELG1 repair inh)
COc1cccc(-c2nc(CS(=O)CC(=O)N3CCC4(CC3)OCCO4)c(C)o2)c1 (stereo not given)	none
CCCCn1c(=O)c(C(=O)Nc2ccsc2C(=O)OC)c(O)c2ccccc21	TDP1 cell noCPT 5.2µM, DT40 TDP1 CPT 21µM
Cc1ccc(Cl)cc1N1CCN(C(=O)C2CCN(Cc3nc(-c4ccc(Cl)cc4)oc3C)CC2)CC1	TDP1 cell noCPT 15µM, DT40 TDP1 CPT inconclusive (no result: IL1B secr inh, Giardia killer, ELG1 repair inh)
CCCCn1c(=O)c(C(=O)Nc2ccccc2N)c(O)c2ccccc21	TDP1 cell noCPT 23µM, DT40 TDP1 CPT inconclusive
O=C(Nc1cccc(Cl)c1)c1c(O)c2c(n(Cc3ccccc3)c1=O)CCCC2	none (no result: TDP1 cell noCPT, DT40 TDP1 CPT, IL1B secr inh, Giardia killer)
CC(C)Oc1ccc(CNC(=O)C2CCCN(S(=O)(=O)c3ccc4c(ccn4C)c3)C2)cc1 (stereo not given)	TDP1 cell noCPT 21µM, DT40 TDP1 CPT 21µM (no result: IL1B secr inh, Giardia killer, ELG1 repair inh)
Cc1csc(NC(=O)C2CCCN(S(=O)(=O)c3ccc4c(c3)oc(=O)n4C)C2)n1 (stereo not given)	TDP1 cell noCPT inconclusive, DT40 TDP1 CPT inconclusive, ELG1 repair inh inconclusive
Cc1ccc(C)c(N2CCN(C(=O)C3CCN(Cc4nc(-c5cccc(Cl)c5)oc4C)CC3)CC2)c1	TDP1 cell noCPT 6.5µM, DT40 TDP1 CPT 9.2µM (no result: IL1B secr inh, Giardia killer, ELG1 repair inh)
Cc1cccc(NC(=O)c2ccc(F)c(S(=O)(=O)N3CCN(c4ccc(F)cc4)CC3)c2)c1	TDP1 cell noCPT 16µM, DT40 TDP1 CPT inconclusive (no result: IL1B secr inh, Giardia killer, ELG1 repair inh)
CN1CCCC2(CCN(C(=O)c3ccco3)CC2)C1	none (no result: TDP1 block, IL1B secr inh, Giardia killer, ELG1 repair inh)
CCCCn1c(=O)c(C(=O)Nc2ccccc2F)c(O)c2ccccc21	TDP1 cell noCPT inconclusive (no result: TDP1 block)
CCOC(=O)C1(CCCc2ccccc2)CCN(C2CCCC2)CC1	TDP1 cell noCPT inconclusive, DT40 TDP1 CPT 18µM, IL1B secr inh -74, Giardia killer inconclusive
